Results from PubChem BioAssay (NCATS).
Results filed as inconclusive are left out. The source made the active and inactive calls. Calls follow the shape of the dose curve; as a rule, active = well fitted inhibition curve with a large enough effect; inconclusive = small, poorly fitted or top-dose-only effect; inactive = flat fitted curve, though single readings scatter.

What was measured:
Assay in all cases: qHTS profiling for inhibitors of Plasmodium falciparum proliferation (AID 504749); also: nearly all actives have a fitted effect of over 60% in size
Details in all cases: P. falciparum in erythrocytes, SYBR Green DNA, 72 h; series mostly up to 28.7 µM
[1] = system: CP256
Outline: (§1)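 Fluorescence of SYBR Green-bound parasite DNA, read at 485/535 nm, served as the growth measure. Infected erythrocytes were cultured with compound 72 h; artemisinin (0.29 uM) and DMSO wells defined the normalization range.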

[2] = system: CP260
Outline: as §1

[3] = system: CP262
Outline: as §1

[4] = system: CP265
Outline: as §1

[5] = system: CP268
Outline: as §1

[6] = system: CP269
Outline: as §1

[7] = system: CP297
Outline: as §1

[8] = system: CP305
Outline: as §1

[9] = system: CP315
Outline: as §1

[10] = system: CP325
Outline: as §1

[11] = system: CP329
Outline: as §1

[12] = system: DFO2036
Outline: as §1

[13] = system: DIV14
Outline: as §1

[14] = system: DIV17
Outline: as §1

[15] = system: DIV30
Outline: as §1

[16] = system: Dd2
Outline: as §1

[17] = system: ECU
Outline: as §1

[18] = system: FAB9
Outline: as §1

[19] = system: HB3
Outline: as §1

[20] = system: JCK
Outline: as §1

[21] = system: P93_24
Outline: as §1

[22] = system: P94_40
Outline: as §1

[23] = system: PAD
Outline: as §1

[24] = system: PC15
Outline: as §1

[25] = system: PC26
Outline: as §1

[26] = system: PC49
Outline: as §1

[27] = system: SC27B
Outline: as §1

[28] = system: TAB113
Outline: as §1

Measured: Potency

C=C1C(=O)O[C@@H]2[C@@H]1CC/C(C)=C\CC[C@@]1(C)O[C@H]21
inactive: all assays above
